Screening results as filed in PubChem.
The list is not random: actives were taken first. Their share in the collection is about 3.1%.
PAFAH2 inh: inhibitors of human PAFAH2. recombinant PAFAH2, FP-rhodamine activity probe, fluorescence polarization. inhibition, % at 3.39 µM. actives 0.99% (n = 340,000). AID 492956;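 active means inhibition above the mean over all tested compounds plus 3 SD, cut at about 30% in these data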;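 further: inhibitors block probe labeling of enzyme so polarization drops; 0% = enzyme with DMSO and 100% = wells lacking PAFAH2 protein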
Rin1-Abl PPI inh: inhibitors of human Rin1-Abl protein interaction; actives 0.4% (n = 360,000); P00519+Q13671; TR-FRET Rin1/Abl binding, biochemical; inhibition, % at 7.35 µM; AID 588664; in the data active means inhibition above about 5%, passing the limit was not always enough
PAFAH1B2 FP inh: PAFAH1B2 (human) inhibition. inhibition, % at 3.39 µM. recombinant PAFAH1B2, FP-rhodamine activity probe, fluorescence polarization. AID 492953. actives 1.2% (n = 340,000). P68402;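 active means inhibition above the mean of all tested compounds plus 3 SD, cut at about 24% in these data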;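 further: 0% = enzyme with DMSO and 100% = wells lacking PAFAH1B2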
PAFAH1B3 FP inh: blocks human PAF acetylhydrolase 1B catalytic subunit 3; Q15102; recombinant PAFAH1B3, FP-rhodamine probe, fluorescence polarization; inhibition, % at 3.39 µM; actives 0.28% (n = 340,000); AID 492972;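 active means inhibition above the screen-wide average of all tested compounds plus 3 SD, cut at about 25% in these data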;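 further: 0% = enzyme with DMSO only and 100% = wells lacking PAFAH1B3 protein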
eLon inh: E. coli protease La inhibition; inhibition, % at 7.94 µM; P0A9M0; purified E. coli Lon protease, fluorescence polarization; actives 0.42% (n = 360,000); in the data active means inhibition above about 13%, passing the limit was not always enough;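 further: 0% = enzyme with probe and DMSO and 100% = no enzyme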
pPAFAH inh: inhibitors of human plasma PAF acetylhydrolase (pPAFAH). Q13093. recombinant pPAFAH, FP-rhodamine probe fluorescence polarization. inhibition, % at 3.39 µM. actives 1.5% (n = 330,000). AID 463082;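 active means inhibition above the mean inhibition across the screen plus 3 SD, cut at about 25% in these data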;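 further: inhibitors block binding of the rhodamine activity-based probe so polarization drops; 0% = enzyme with DMSO and 100% = wells lacking pPAFAH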
E coli Lon conf: E. coli Lon inhibition confirmation | shares compounds with eLon inh | purified E. coli Lon, fluorescence polarization | inhibition, % at 7.94 µM | actives 31% (n = 1,400) | AID 602230; in the data active means inhibition above about 16%;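 further: 0% = enzyme with probe and DMSO and 100% = no enzyme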
* = called active by the depositor; i = inactive; / = no result given; + = active, no number.

SMILES	PAFAH2 inh	Rin1-Abl PPI inh	PAFAH1B2 FP inh	PAFAH1B3 FP inh	eLon inh	pPAFAH inh	E coli Lon conf
Cn1cnnc1SCc1ccccc1	3	4	0	-1	-1	0	/
O=[N+]([O-])c1ccc(Nc2ccccc2O)c2nonc12	-1	-10	7	2	30*	/	29*
Cc1cc2oc(=O)cc(CN3CCCC3)c2cc1C	/	0	/	/	-4	/	/
NNC(=O)CSc1ncc(-c2ccccc2)[nH]1	1	-1	7	19	15*	3	-4
COc1cccc(NC(=O)CN(C)CC(=O)Nc2ccc(C)c(S(=O)(=O)N3CCOCC3)c2)c1	-2	1	2	8	0	/	/
Cc1ccc(NC(=S)N2CCC(N(C)CC3CCCO3)CC2)c(C)c1 (configuration not stated)	1	0	5	12	1	3	/
Nc1ccn(CCCNCC(c2ccccc2)c2ccccc2)c(=O)n1	/	-4	/	/	-7	/	/
O=C1CCN2C=Nc3cccc4ccc1c2c34	12	-25	6	2	+	15	+
CCN(CC)c1ccc(N=C2C=CC(=O)C=C2NC(C)=O)cc1	/	5	/	/	38*	/	-11
Cc1cccc(C)c1OCc1cc(C(=O)N2CCC(c3ccccc3)CC2)no1	0	-3	4	10	21*	2	17*
Oc1c(C=NCc2ccccc2)sc2ccccc12	7	0	8	1	6	-3	/
O=C1Cc2cc(S(=O)(=O)N3CCN(c4cccc(Cl)c4)CC3)ccc2N1	-5	-1	0	0	52*	-8	-6
CCOC(=O)C1CCN(c2nc(C)cc(C)c2C#N)CC1	-2	2	2	10	6	3	/
O=C(Cc1cccc2ccccc12)Nc1nc2ccccc2[nH]1	-3	-1	6	5	65*	6	3
COc1cc2[nH]c(=S)nc(NCc3ccccn3)c2cc1OC	6	-2	2	0	26*	/	57*
CN1CCc2c(sc(NC(=O)c3ccc(C(=O)c4ccccc4)cc3)c2C(N)=O)C1	-1	0	-4	-7	45*	8	-46
COc1cc(S(=O)(=O)NC(Cc2c[nH]c3ccccc23)C(=O)O)ccc1NC(C)=O (configuration not stated)	-1	-2	5	3	-15	-7	/
CC(Oc1ccc([N+](=O)[O-])cc1)C(=O)NCC1CCCO1 (configuration not stated)	4	0	4	-4	-6	0	/
CC1(C(=O)Nc2ccc(Cl)cc2)Cc2c(-c3ccc4c(c3)OCO4)ccnc2O1 (configuration not stated)	/	1	/	/	-7	/	/
CCOC(=O)c1ccc(NC(=O)CSc2nnc(C)n2-c2ccccc2)cc1	-4	2	6	8	14*	1	8
Cc1cc(=O)oc2c(CN3CCC(C)CC3)c(O)c(Cl)cc12	15	-2	9	12	25*	12	39*
CCN1CCN(c2ccc(NC(=O)COc3ccccc3Cl)cc2)CC1	0	0	4	2	-4	6	/
O=c1cc(CN2CCCc3ccccc32)nc2sccn12	12	-4	4	12	39*	7	86*
O=C(CN1C(=O)NC2(CCCC2)C1=O)Nc1nc2ccccc2[nH]1	3	-3	2	8	-16	-4	/
Cc1ccc(C(=O)OCC(=O)NCc2ccc(F)cc2)o1	27	1	-6	1	-15	3	/
O=S1(=O)CC(N2CCN(Cc3ccccc3F)CC2)CN1Cc1cn(Cc2cccc(Cl)c2)nn1 (configuration not stated)	/	/	/	/	-8	/	/
